Reference: PMC4336329 (PLoS ONE, 2015)
In all, about 310,000 compounds went through this assay and about 14,000 (4.5%) showed an effect of 50% or more. The effect is printed as a negative number. For the sample, strong results were picked, then their nearest neighbours and some compounds at random.

Each molecule was assayed against human ether-à-go-go-related gene (hERG) potassium channel (human, UniProt Q12809) (assay: primary screen, population patch clamp on CHO cells stably expressing hERG; higher = less effect of the substance).
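Also: peak tail current of the secondary pulse compared with the same well before compound.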

Chain of human ether-à-go-go-related gene (hERG) potassium channel (Q12809 whole entry, looked up): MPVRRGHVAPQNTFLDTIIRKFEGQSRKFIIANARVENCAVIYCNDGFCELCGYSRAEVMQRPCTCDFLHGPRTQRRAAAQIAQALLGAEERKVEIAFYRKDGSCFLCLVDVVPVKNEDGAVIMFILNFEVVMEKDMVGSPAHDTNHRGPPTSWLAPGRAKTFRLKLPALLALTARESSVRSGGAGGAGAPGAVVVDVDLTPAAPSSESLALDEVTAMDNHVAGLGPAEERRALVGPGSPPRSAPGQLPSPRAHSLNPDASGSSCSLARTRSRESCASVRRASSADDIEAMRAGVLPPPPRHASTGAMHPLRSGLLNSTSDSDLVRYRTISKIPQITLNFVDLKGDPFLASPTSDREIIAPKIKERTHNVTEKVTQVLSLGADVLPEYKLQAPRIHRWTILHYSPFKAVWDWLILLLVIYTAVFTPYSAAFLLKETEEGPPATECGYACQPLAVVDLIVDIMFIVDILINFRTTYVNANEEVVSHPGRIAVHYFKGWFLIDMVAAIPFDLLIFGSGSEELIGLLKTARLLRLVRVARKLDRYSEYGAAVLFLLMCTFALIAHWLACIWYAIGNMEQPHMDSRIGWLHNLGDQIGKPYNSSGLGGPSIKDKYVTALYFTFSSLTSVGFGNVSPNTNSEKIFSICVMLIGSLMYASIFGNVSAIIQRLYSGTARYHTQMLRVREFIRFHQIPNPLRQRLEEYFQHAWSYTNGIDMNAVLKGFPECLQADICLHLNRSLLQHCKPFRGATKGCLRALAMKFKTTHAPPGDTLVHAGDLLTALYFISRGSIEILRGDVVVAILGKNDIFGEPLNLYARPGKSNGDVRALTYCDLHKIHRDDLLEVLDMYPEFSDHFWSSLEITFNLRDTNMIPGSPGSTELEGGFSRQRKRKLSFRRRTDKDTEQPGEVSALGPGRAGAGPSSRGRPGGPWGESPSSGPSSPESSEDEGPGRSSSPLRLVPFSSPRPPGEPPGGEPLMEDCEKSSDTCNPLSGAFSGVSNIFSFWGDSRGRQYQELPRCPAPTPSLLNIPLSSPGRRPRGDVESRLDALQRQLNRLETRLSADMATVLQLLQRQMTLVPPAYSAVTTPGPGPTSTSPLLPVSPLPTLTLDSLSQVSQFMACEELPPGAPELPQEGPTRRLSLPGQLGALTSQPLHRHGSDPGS

Row | Structure (SMILES) | hERG current change (%, negative = inhibition) at 10uM [%]
1 | COc1cc2c(cc1OC)C(C(=O)NCc1cccnc1)C(c1cccnc1)N(C)C2=O (stereo not shown) | 9.05
2 | COc1ccc(C)cc1NC(=O)C(=O)NNC(=O)c1ccco1 | 17.6
3 | COC(=O)c1ccc(CSc2nnc(NC(=O)C3CC(=O)N(Cc4ccc(C)cc4)C3)s2)cc1 (stereo not shown) | 8.78
4 | O=C(NCCCN1CCCC1=O)c1cccc(C(F)(F)F)c1 | -3
5 | CSc1ccccc1C(=O)NC1CCCN(c2ccc(C(F)(F)F)cn2)C1 (stereo not shown) | -4.58
6 | Clc1ccc(CSc2nnc(-c3ccncc3)o2)c(Cl)c1 | 0.528
7 | CCOCCCNC(=O)c1c(C)c(C(=O)OCC)n(C)c1C | 15.3
8 | CCOC(=O)C1=CCN(Cc2ccccc2)CC1.Cl | 12.8
9 | O=C(NN1CCOCC1)c1ccc(F)cc1 | 1.47
10 | Cc1ccc(-n2nnc3ccccc3c2=O)cc1C | -2.63
11 | O=C(CSC1CS(=O)(=O)c2cc([N+](=O)[O-])ccc21)NNC(=O)c1ccccc1 (stereo not shown) | -20.7
12 | O=S(=O)(c1ccccc1)c1cnc(-c2ccccc2)nc1N1CCCC1 | 41.8
13 | CCCCC(=Nc1ccccc1OC)C1=C(O)CC(c2ccccc2)CC1=O (stereo not shown) | 3.11
14 | O=C(CCN1CCN(S(=O)(=O)c2ccc(Cl)cc2)CC1)Nc1ccccc1F | -6.18
15 | CN(C)c1cccc(C(=O)N2CCC(n3nccc3NC(=O)C3CCOC3)CC2)c1 (stereo not shown) | 3.5
16 | O=C(CO/N=C/c1ccc(OC(F)F)cc1)NC1CCCCC1 | -8.59
17 | Cc1ccc2nc(SCC(=O)N3CCN(c4ccccc4)CC3)nc(=O)n2c1 | -47.5
18 | O=C(CSc1nc(=O)n2ccccc2n1)N1CCC(Cc2ccccc2)CC1 | -58.1
19 | O=c1[nH]c2ccccc2cc1CN(CC1CCCO1)S(=O)(=O)c1ccc(Cl)cc1 (stereo not shown) | -75.1
20 | Cc1[nH]c2ccc(C(=O)N3CCN(c4ccccn4)CC3)cc2c1C | -2.92
21 | Br.COc1ccc(/C=N/N(C)C2=NCCN2)c(OC)c1OC | 5.63
22 | COc1ccc(N2CCN(CCCNC(=O)C(=O)c3c[nH]c4ccccc34)CC2)cc1 | -69.7
23 | CCC(=O)c1ccc(OCC(O)CNC2CCCC2)cc1 (stereo not shown) | 2.52
24 | Cc1cc(C)c(C#N)c(SCc2ccccc2)n1 | 11.2
25 | O=C(c1ccc(S(=O)(=O)Nc2ccccc2F)cc1)N1CCCCCC1 | 2.93
26 | Cn1c(=O)c2c(SCc3cccnc3)nc(CC(C)(C)C)nc2n(C)c1=O | -59.6
27 | COC(=O)c1c(S(=O)(=O)NCc2ccccc2)sc(C(=O)O)c1C | 6.81
28 | Cl.NC(CO)C12CC3CC(CC(C3)C1)C2 (stereo not shown) | 9.97

Row | Structure (SMILES) | hERG current change (%, negative = inhibition) at 10uM [%]
29 | CCC1CCCCN1C/C=C/c1ccccc1[N+](=O)[O-] (stereo not shown) | -60.2
30 | COc1cc(OC)c(OC)cc1CN1CCCC(C(=O)N2CCCC2)C1.O=C(O)C(=O)O (stereo not shown) | 17.4
31 | N#CCCN1CCN(C(=S)c2ccc(-c3cc(Cl)ccc3Cl)o2)CC1 | -12.3
32 | COCc1cc(CN2CCCC(C(=O)c3cccc(C(F)(F)F)c3)C2)ccc1OC (stereo not shown) | -63.1
33 | CCn1c(=O)cc(SCC(=O)NCCCN2CCC(C)CC2)c2ccccc21 | -13
34 | CCN(C(=O)CSc1n[nH]c(-c2cccs2)n1)C1CCS(=O)(=O)C1 (stereo not shown) | 12.2
35 | COc1ccc(-c2cn(CCO)c(-c3ccc(Cl)nc3)n2)cc1 | -9.71
36 | CNCC(O)C(O)C(O)C(O)CO (stereo not shown) | -0.427
37 | COc1ccc(CNC(=O)CCn2c(=O)oc3ccccc32)cc1 | -5.31
38 | C=C(C)COc1ccc2c(C)c(CC(=O)N3C[C@H]4C[C@@H](C3)c3cccc(=O)n3C4)c(=O)oc2c1C | -49.2
39 | CCN1CCc2nc3ccccc3c(C(=O)Nc3ccc(F)cc3)c2C1 | -74.5
40 | CCOc1ccc(S(=O)(=O)N2CCC(C(=O)NCc3ccccn3)CC2)cc1 | -25.9
41 | COCCNC(=O)Cn1cc(/C=C2\C(=O)NC(=O)N(c3ccccc3F)C2=O)c2ccccc21 | 17
42 | O=P(COCCO)(c1ccccc1)c1ccccc1 | -4.96
43 | Cc1c(CCOC(=O)CC23CC4CC(CC(C4)C2)C3)sc[n+]1CC(=O)c1ccccc1.[Br-] | -59.4
44 | CCOC(=O)c1cnc2c(cnn2C)c1NCCC#N | -7.43
45 | CCN(CC(=O)NCc1cccs1)C(=O)c1ccc(S(=O)(=O)Nc2ccccc2)cc1 | -15.6
46 | CN(C)S(=O)(=O)N1CCN(CC(=O)Nc2ccc(F)cc2)CC1 | -69.7
47 | Cc1noc(C)c1COC(=O)c1ccc(N(C)C)cc1 | -9.83
48 | CCCc1nn(C)c2c(=O)[nH]c(-c3ccccc3OCC)nc12 | 7.87
49 | O=C(Nc1ccc2c(c1)OCO2)Nc1ccc(Br)cn1 | 3.01
50 | Cc1ccccc1CSCC(=O)NCCSc1ccccn1 | -3.24
51 | O=C(c1ccco1)N1CCN(Cc2csc(-c3ccccc3Cl)n2)CC1 | -64.9
52 | CNC(=O)CSc1nnc(-c2ccco2)n1-c1cc(C)ccc1C | -2.95
53 | CCCNC(=O)C1CCN(S(=O)(=O)c2cccs2)CC1 | 28.1
54 | CC(=O)c1ccc(NC(=O)CSc2ccc3nnc(-c4cccnc4)n3n2)cc1 | -28.8
55 | O=C(c1ccccc1)N1CCN(c2ccc([N+](=O)[O-])c(N3CCOCC3)c2)CC1 | -7.22
